Screening results (PubChem)
Only some compounds are listed: those with a hit (about 5.3% of all), similar ones and a draw of the others.
PNC assembly inh: blocks assembly of the perinucleolar compartment; PC3M PTB-GFP, PNC prevalence imaging, 16 h; hits give low values; activity change (PNC), negative = inhibition, % at 10 µM; 140,000 tested, 3.1% active;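 active means readout at or below -70, meaning at least 70% loss of cells showing the perinucleolar compartment, a nuclear body marking cancer cells; inconclusive means readout between -30 and a set limit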;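 further: plate controls were DMSO wells for no effect and camptothecin positive control wells for full effect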
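Read-out is percentage of cells bearing a perinucleolar compartment, from automated 20x imaging of fixed, Hoechst-stained PC3M PTB-GFP cells. Cells were seeded 4 h, then exposed 16 h to compound (23 nl of library stock) in duplicate plates.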
15-hLO-2 inh: inhibitors of human 15-lipoxygenase 2 (ALOX15B); O15296; purified 15hLO-2, xylenol orange hydroperoxide absorbance; Potency, µM (titrated, usually from 57.1 µM), inactives show at the highest dose activity change, negative = inhibition, actives largely listed as inhibitors; 110,000 tested, 0.56% active; further: potency means the concentration at half of the fitted maximal effect; nearly all actives have a fitted effect of over 60% in size
Target sequence (O15296 whole entry, looked up): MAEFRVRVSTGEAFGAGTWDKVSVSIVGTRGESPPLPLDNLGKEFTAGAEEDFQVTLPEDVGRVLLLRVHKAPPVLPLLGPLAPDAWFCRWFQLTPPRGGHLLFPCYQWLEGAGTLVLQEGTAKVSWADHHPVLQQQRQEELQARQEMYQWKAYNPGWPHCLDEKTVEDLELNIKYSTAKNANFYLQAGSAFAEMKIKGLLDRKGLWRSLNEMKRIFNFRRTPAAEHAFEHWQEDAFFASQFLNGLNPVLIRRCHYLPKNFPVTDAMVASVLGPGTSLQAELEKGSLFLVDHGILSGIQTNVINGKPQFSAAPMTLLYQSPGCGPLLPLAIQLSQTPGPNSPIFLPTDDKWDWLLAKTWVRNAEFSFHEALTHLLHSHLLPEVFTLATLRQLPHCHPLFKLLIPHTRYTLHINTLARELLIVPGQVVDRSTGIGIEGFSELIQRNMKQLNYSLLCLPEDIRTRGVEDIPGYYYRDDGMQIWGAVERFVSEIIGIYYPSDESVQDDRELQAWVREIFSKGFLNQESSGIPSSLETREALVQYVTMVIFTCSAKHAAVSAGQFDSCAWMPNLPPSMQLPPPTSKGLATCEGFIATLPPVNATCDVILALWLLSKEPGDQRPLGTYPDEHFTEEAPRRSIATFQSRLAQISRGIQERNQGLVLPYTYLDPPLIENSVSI
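Read-out: hydroperoxide product oxidises ferrous iron, measured as xylenol orange complex via the 573-to-405 nm absorbance ratio after 30 min. Reaction: 50 nM enzyme, 15 min compound preincubation, 45 uM arachidonic acid, 90 min RT, Hepes pH 7.5 with Triton X-100.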
IMPase Li cell: cell-permeable IMPase inhibitors with lithium potentiation | CHO-M1 cells, IP1 TR-FRET (IP-One), carbachol + lithium | Potency, µM (top dose mostly 59.4 µM), for inactives: top-dose activity, negative = IMPase inhibition, most hits filed as inhibitors | 210,000 tested, 0.35% active;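 further: IP1 builds up when IMPase is blocked and the TR-FRET signal falls; potency means the concentration at half of the fitted maximal effect; plate controls were basal vehicle for no effect and high inhibitor control for full effect; nearly all actives have a fitted effect of over 50% in size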
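Test compounds were applied to CHO-M1 cells previously cultured for 16–30 h at 2000 per well. A small lithium amount accompanied them; after 30 min at 37C, IP1 was quantified by TR-FRET.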
ALOX12 inhib: 12-hLO (ALOX12) enzyme inhibition; Potency, µM (top dose mostly 57.1 µM), inactives show at the top dose activity change, negative = inhibition, actives largely listed as inhibitors; purified 12-hLO, xylenol orange hydroperoxide absorbance; P18054; 150,000 tested, 0.12% active; AID 1452; further: potency means the concentration at half of the fitted maximal effect; nearly all actives have a fitted effect of over 55% in size
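Purified human 12hLO (150 nM), preincubated 15 min with compound, then 40 uM arachidonic acid for 30 min, room temperature, Hepes pH 7.0 with 0.01% Triton X-100. Hydroperoxide detected by ferrous iron/xylenol orange; 573/405 nm absorbance ratio gives reaction progress.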
IMPase inh: cell-permeable inhibitors of inositol monophosphatase (IMPase) | P97697 | CHO-M1 cells, IP1 accumulation, HTRF TR-FRET ratio | inhibition (IP1 accumulation), % at 46.1 µM | 120,000 tested, under 10 active | AID 901; active means well fitted curve in the direction sought with a large enough effect in the signal ratio, not every such curve was filed as active; inconclusive means small, poorly fitted or top-dose-only effect, or a change in a side signal; inactive means no such curve, though single readings can be large or run the other way; the % refers to the signal ratio;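 further: cells stimulated with carbachol in lithium chloride buffer; plate controls were DMSO basal wells for no effect and reference inhibitor wells for full effect; higher means more IMPase inhibition seen as more IP1 and lower FRET ratio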
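Seeded CHO-M1 cells were dosed with compound at up to 46 uM, stimulated with carbachol for 30 min, then lysed in IP-One detection reagents. Higher IP1 lowers the TR-FRET signal.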
HPGD inh: blocks human HPGD enzyme activity. purified HPGD, NADH fluorescence kinetic, PGE2 substrate. Potency, µM, for the others: at the top dose activity change, negative = inhibition, most hits filed as inhibitors. 150,000 tested, 4.3% active. AID 894; active means well fitted inhibition curve with a large enough effect, not every such curve was filed as active; inconclusive means small, poorly fitted or top-dose-only effect, or another doubt; inactive means no such curve, though single readings can be large or run the other way; further: potency means the concentration at half of the fitted maximal effect
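NADH formation kinetics: reaction with 30 uM PGE2 and 1 mM NAD+ (final), 20 nM enzyme, Tris-HCl pH 8 with Tween 20, after 15 min compound preincubation at room temperature. Fluorescence change, last versus first of five reads.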
An asterisk follows results filed as active; ? = inconclusive; nt = no result given; [ ] = dose if it differs, or a comment. Unless noted, the call rests on the fitted dose curve; in most records, active means well fitted curve in the direction sought with a large enough effect; inconclusive means small, poorly fitted or top-dose-only effect, or another doubt; inactive means no such curve, though single readings can be large; an effect the other way counts as inactive or inconclusive. Unless noted, on the % scale 0 is the no-effect control and ±100 the full control effect.

SMILES	PNC assembly inh	15-hLO-2 inh	IMPase Li cell	ALOX12 inhib	IMPase inh	HPGD inh
O=C(CCCn1c(=O)c2sccc2n(CC(=O)NCc2ccco2)c1=O)NCc1ccco1	9	2%	-2%	-2%	-8	-5%
Cc1ccc2nc(NCc3ccccc3)[nH]c2c1	-103*	35%	1%[38.3 µM]	-10%	1	-1%
COCCn1c(C)cc(C(=O)CSc2nc3ccccc3c(=O)[nH]2)c1C	?	-1%	30%[38.3 µM]	3%	13	16µM*
CCCCN1C(=O)/C(=c2\sc3nc(=O)c(-c4ccccc4)nn3c2=O)c2ccccc21	20	?	-14%[38.3 µM]	3%	4	25µM*
CCOC(=O)c1ccc(NC(=S)Nc2cccc(C)n2)cc1	-85*	nt	0%	-6%	nt	-4%
O=c1c2c([nH]c3ccc(Br)cc13)CCCC2	-23	-1%	3%[38.3 µM]	-1%	1	-4%
COc1ccc(NC(=S)N/C(=N/CS(=O)(=O)c2ccccc2)c2ccccc2)cc1	?	nt	-2%	-14%	8	-4%
CC(C)(C)NC(=S)Nc1ccc(Br)cc1	24	-30%	0%[38.3 µM]	-27%	1	-6%
CCOC(=O)CSc1nc2c(c(=O)[nH]c(=O)n2C)n1CCCc1ccccc1	-108*	4%	5%[38.3 µM]	-7%	10	-12%
CC(=O)Nc1ccc2c(c1)nc(CCN1CCC(C)CC1)n2C	-101*	12%	23%[38.3 µM]	-1%	10	-9%
CC(=O)N1C(=O)CC(C)N(C(C)=O)c2ccc([N+](=O)[O-])cc21 (stereo not drawn)	?	nt	4%	-1%	-3	-8%
O=C(c1cc(F)c(F)cc1Cl)N1CCOCC1	19	6%	-16%[38.3 µM]	2%	-4	-17%
COc1cccc(C(=O)Nn2c(C)nnc2-n2nc(C)cc2C)c1	-100*	nt	6%	-3%	-10	-9%
O=C(CSc1nc(-c2ccco2)cc(C(F)(F)F)n1)N1CCSCC1	-12	nt	8%	-1%	11	2.5µM*
Nc1nonc1C(=O)NCCNS(=O)(=O)c1ccc(Br)cc1	-90*	0%	-8%	1%	3	-8%
O=C(COC(=O)Cc1ccc(S(=O)(=O)N2CCOCC2)s1)NCc1ccc(Cl)cc1	7	-7%	17%[38.3 µM]	-6%	-3	-10%
CCOC(=O)C1=C(O)/C(=C\c2cccs2)N=C1C	5	nt	26%	-3%	13	-9%
COc1ccccc1C1C2=C(N=c3s/c(=C/c4cccc(OCC(=O)O)c4)c(=O)n31)c1ccccc1CC2 (stereo not drawn)	170	nt	14%	-15%	nt	28µM*
O=S1(=O)c2ccccc2N=NN1Cc1ccc(Cl)c(Cl)c1	-22	-24%	-9%[38.3 µM]	?	8	5.6µM*
O=C(CS(=O)(=O)c1cn(Cc2ccc(F)cc2)c2ccccc12)N1CCCCC1	-100*	nt	8%	0%	-13	-22%
CCn1ncc(/C=N/NC(=O)c2cc(Cl)ccc2OC)c1C	2	nt	1%	1%	nt	-6%
CCSc1nc(-c2ccccc2)c(C#N)c(=O)[nH]1	29	3%[11.4 µM]	2µM*	0%	?	28µM*
CCOC(=O)c1c(C)cc(O)c(C=O)c1O	nt	-7%	5%	-5%	nt	-10%
COc1cc(Cl)c(C)cc1NC(=O)CSc1ccccc1	-125*	nt	15%	-2%	nt	-11%
Cc1ccc(S(=O)(=O)CCC(=O)OC(C)C(=O)c2c(C)[nH]c3ccccc23)cc1 (stereo not drawn)	55	nt	3%	-5%	nt	-3%
SMILES	PNC assembly inh	15-hLO-2 inh	IMPase Li cell	ALOX12 inhib	IMPase inh	HPGD inh
CCOC(=O)c1sc(NC(=O)CSc2n[nH]c(-c3ccncc3)n2)c(C#N)c1C	34	-7%	27%[38.3 µM]	8%	14	5µM*
Cc1ccc2c(c1)C(=O)c1ccccc1CS2=O (stereo not drawn)	?	nt	5%	-3%	nt	-23%
CS/C(=N\S(=O)(=O)c1ccc(Cl)cc1)c1ccccc1	0	-4%	9%	0%	5	-20%
CCc1ccc(-n2c(CCC(=O)O)ccc2-c2ccc(F)cc2)cc1	nt	nt	nt	nt	1	nt
CCN(CC)Cc1c(O)ccc2c(-c3ccccc3)cc(=O)oc12	-118*	3%	-7%[38.3 µM]	-2%	-12	?
CCCc1nn(-c2cc(Cl)ccc2OC)c2c1C(=O)CCC2	-97*	-2%	10%[38.3 µM]	-5%	-7	-3%
Cc1cc(Br)ccc1OCCn1ccnc1	17	nt	11%	-1%	nt	-13%
Cc1ccc2c(CC(=O)NCc3ccco3)coc2c1C	-22	-13%	-16%	-8%	1	2.8µM*
Clc1cccc(-c2cc3nc4c(c(N5CCOCC5)n3n2)CCCC4)c1	16	19%	23%[38.3 µM]	7%	5	?
O=[N+]([O-])c1ccccc1S(=O)(=O)n1nnc2ccccc21	55	nt	2%	2%	-10	-5%
CCOc1ccc(-c2noc(CCCC(N)=O)n2)cc1OC	26	-1%	10%[38.3 µM]	1%	12	-16%
COc1ccc(CCNC(=O)c2cc(-c3cc(C)ccc3O)n[nH]2)cc1OC	?	0%	5%[38.3 µM]	-18%	13	4µM*
COc1cc2c(cc1NC(=O)CN1CCN(S(=O)(=O)c3ccccc3F)CC1)oc1ccccc12	21	8%	5.6µM*	-2%	-1	?
CCC(Sc1nc(N)cc(=O)[nH]1)C(=O)Nc1cc(C)on1 (stereo not drawn)	nt	nt	5%	nt	nt	nt
O=C(O)c1cnc(-c2ccccc2)nc1Sc1ccccc1Cl	23	nt	-7%[38.3 µM]	1%	0	14µM*
CCc1c(C)nc2ccc(Br)cc2c1Cl	36	2%	11µM*	0%	-13	-18%
CC(C)(C)c1ccc(OCc2ccc(C(=O)N/N=C3\CC4CC=CC34)cc2)cc1 (stereo not drawn)	-27	nt	3%	5%	3	-19%
O=C1CN(C(=O)COc2ccc(F)cc2Br)c2ccccc2N1	nt	nt	12%	nt	nt	nt
COc1ccc(N2C(=O)CC(NCCNc3ccc([N+](=O)[O-])cn3)C2=O)cc1 (stereo not drawn)	-100*	nt	-4%	-1%	nt	-16%
Cc1ccccc1C1CC(c2cccs2)Nc2nnnn21 (stereo not drawn)	nt	nt	4%	nt	nt	nt
CN1CCN(CC(=O)n2c3c(c4ccccc42)CCCC3)CC1	?	46%	15%[38.3 µM]	-1%	2	0%
O=c1ccc(Oc2nc(N3CCCCC3)nc(N3CCCCC3)n2)n[nH]1	-100*	-2%	-2%[38.3 µM]	-4%	3	-1%
COc1ccc(-n2c(=O)c(-c3cccs3)nc3cnc(N(C)C)nc32)cc1	nt	-8%	3%	nt	nt	nt
C#CC(C)(CC)NC(=O)Cn1nnc(-c2ccc(S(C)(=O)=O)cc2)n1 (stereo not drawn)	3	-5%	-3%[38.3 µM]	-4%	10	-8%
Cn1ncc(N=Cc2ccccc2)c1C(=O)Nc1cccc(Cl)c1	?	3%	2%	8%	11	-19%
COc1ccc(-c2nc(=S)c3c([nH]2)Oc2ccc(C)cc2C3)cc1O	17	nt	2%	-1%	nt	-18%
